Measured values taken from PubChem BioAssay.
Calls of active or inactive are those of the source.

How the values were obtained:
[1] = small molecules captured by biotinylated probe aFSTL3 – biochemical, small-molecule microarray, fluorescence 635/667, stem cell growth factor project, primary screen (AID 1064); conditions: higher = more signal;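 also: measures binding of the biotinylated anti-FSTL3 antibody to printed compounds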
[2] = binders from COS7 lysate, DM2A8 probe, primary screen, torsin A project, cell lysate, small-molecule microarray, fluorescence 635/667 (AID 1065); conditions: higher = more signal, COS7 lysate expressing mutant human TOR1A
[3] = small molecules captured by biotinylated probe aFGF2 – biochemical, small-molecule microarray, fluorescence 635/667, stem cell growth factor project, primary screen (AID 1067); conditions: higher = more signal;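 also: measures binding of biotinylated aFGF2 protein to printed compounds on slides; z-score merges feature fluorescence and signal-to-noise across triplicate slides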
[4] = small molecules captured by biotinylated probe aFGF10 – biochemical, small-molecule microarray, fluorescence 635/667, stem cell growth factor project, primary screen (AID 1071); conditions: higher = more signal;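 also: score merges 667 nm spot intensity and signal to noise from triplicate slides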
[5] = biological target: Neurogenic locus notch homolog protein 2 (Homo sapiens) (UniProt Q04721); assay: small molecules binding Notch2 protein – biochemical, small-molecule microarray, 635 nm fluorescence, stem cell growth factors, primary screen (AID 1073); conditions: higher = more signal
Chain of Neurogenic locus notch homolog protein 2 (Homo sapiens) (Q04721 whole entry, looked up, canonical isoform): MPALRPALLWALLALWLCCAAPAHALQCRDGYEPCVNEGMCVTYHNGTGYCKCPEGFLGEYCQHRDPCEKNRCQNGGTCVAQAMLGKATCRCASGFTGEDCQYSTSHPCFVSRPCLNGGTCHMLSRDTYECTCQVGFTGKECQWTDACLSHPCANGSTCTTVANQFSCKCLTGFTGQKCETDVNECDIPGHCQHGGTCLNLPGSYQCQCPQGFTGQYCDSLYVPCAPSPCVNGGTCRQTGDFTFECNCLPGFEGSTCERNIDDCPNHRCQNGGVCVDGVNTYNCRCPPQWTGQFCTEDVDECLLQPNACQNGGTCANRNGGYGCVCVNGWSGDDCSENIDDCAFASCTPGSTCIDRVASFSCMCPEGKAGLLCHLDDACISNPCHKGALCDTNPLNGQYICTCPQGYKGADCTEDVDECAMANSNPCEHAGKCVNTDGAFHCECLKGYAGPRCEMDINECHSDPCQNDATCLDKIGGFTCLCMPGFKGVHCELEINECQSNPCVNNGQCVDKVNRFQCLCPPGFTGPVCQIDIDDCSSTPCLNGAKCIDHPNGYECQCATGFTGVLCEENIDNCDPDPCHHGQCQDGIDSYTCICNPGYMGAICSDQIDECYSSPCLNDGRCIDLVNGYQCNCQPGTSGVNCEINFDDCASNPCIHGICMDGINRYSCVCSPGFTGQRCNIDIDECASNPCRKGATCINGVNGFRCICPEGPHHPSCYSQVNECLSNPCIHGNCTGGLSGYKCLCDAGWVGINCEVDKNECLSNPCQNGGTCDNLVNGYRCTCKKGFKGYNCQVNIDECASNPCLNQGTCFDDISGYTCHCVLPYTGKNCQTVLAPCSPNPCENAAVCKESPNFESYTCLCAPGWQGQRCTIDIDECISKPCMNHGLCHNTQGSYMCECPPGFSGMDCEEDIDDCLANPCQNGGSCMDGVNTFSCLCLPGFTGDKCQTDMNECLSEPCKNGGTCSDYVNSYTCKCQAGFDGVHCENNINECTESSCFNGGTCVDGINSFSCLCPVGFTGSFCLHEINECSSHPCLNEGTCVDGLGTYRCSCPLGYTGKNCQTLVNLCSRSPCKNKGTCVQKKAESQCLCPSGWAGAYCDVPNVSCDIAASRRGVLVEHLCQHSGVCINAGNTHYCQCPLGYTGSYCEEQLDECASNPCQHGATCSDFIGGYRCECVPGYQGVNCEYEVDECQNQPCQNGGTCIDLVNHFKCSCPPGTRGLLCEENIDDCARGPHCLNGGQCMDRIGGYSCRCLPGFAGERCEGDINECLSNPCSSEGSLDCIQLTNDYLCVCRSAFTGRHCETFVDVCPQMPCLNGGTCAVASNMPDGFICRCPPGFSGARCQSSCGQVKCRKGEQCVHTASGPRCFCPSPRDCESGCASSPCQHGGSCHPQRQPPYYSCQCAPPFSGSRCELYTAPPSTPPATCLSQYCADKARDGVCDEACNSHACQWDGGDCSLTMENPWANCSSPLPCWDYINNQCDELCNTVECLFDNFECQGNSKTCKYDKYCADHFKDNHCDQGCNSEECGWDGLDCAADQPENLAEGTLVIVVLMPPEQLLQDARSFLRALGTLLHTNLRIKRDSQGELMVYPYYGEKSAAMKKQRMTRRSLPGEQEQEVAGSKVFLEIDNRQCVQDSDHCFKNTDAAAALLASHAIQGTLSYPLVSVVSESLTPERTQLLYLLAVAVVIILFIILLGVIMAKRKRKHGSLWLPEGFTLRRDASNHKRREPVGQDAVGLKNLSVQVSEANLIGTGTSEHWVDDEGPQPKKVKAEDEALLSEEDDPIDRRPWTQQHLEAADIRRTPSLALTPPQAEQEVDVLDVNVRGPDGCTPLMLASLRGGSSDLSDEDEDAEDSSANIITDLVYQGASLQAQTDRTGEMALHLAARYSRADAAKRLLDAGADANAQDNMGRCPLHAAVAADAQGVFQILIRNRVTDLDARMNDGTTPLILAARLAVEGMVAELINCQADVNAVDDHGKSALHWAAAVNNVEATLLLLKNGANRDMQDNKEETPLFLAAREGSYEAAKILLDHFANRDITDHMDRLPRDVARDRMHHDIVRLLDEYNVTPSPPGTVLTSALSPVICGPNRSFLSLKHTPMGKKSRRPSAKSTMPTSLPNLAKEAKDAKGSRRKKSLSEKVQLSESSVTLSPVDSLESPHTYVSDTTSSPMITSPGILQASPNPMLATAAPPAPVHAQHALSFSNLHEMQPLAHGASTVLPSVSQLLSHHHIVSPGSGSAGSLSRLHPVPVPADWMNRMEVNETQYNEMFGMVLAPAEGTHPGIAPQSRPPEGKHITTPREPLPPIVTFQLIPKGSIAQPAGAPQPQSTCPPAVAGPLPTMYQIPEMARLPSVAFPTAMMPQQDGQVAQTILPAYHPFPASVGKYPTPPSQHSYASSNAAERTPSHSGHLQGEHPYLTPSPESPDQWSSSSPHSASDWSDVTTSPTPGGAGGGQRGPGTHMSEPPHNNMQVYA

[6] = biological target: Pro-neuregulin-1, membrane-bound isoform (Homo sapiens) (UniProt Q02297); assay: small molecules binding neuregulin-1 protein – biochemical, small-molecule microarray, fluorescence 635/667, psychiatric disease protein project, primary screen (AID 1075); conditions: NRG1 binding, 635 nm fluorescence, higher = more signal;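 also: score combines 667 nm spot fluorescence with signal to noise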
Chain of Pro-neuregulin-1, membrane-bound isoform (Homo sapiens) (Q02297 whole entry, looked up, the tested form may be a part, canonical isoform): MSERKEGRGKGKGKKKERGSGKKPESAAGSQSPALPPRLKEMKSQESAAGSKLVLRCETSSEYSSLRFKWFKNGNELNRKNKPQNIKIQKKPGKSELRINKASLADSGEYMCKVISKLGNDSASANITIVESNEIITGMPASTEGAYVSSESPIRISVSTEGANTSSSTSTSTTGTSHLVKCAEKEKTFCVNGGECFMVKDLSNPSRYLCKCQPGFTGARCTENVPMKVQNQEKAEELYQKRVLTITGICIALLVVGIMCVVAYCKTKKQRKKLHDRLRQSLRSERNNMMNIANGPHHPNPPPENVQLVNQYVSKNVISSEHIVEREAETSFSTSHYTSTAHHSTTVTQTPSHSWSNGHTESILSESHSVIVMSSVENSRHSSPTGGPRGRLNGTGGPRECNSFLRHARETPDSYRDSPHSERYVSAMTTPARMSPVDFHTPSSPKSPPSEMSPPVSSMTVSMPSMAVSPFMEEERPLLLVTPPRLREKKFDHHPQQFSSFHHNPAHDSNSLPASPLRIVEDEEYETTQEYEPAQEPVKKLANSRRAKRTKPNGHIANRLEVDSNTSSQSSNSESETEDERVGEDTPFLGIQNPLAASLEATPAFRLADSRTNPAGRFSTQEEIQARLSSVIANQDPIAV

[7] = tested on: Neuregulin-1 EGF-like domain; assay: small molecules binding NRG1 EGF domain – biochemical, small-molecule microarray, 635 nm fluorescence, primary screen (AID 1081); conditions: higher = more signal;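 also: binding of the protein to compounds printed on small-molecule microarray slides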
[8] = FRG1 expression reporter modulators in myotubes – cell-based, C2C12 myotubes, firefly/Renilla luciferase, luminescence, FRG1 inhibition for FSHD, primary screen (AID 1084); conditions: FRG1 promoter luciferase, higher = more signal, called active from +8 up or from −8 down
[9] = small molecules captured by biotinylated probe aFST – biochemical, small-molecule microarray, fluorescence 635/667, stem cell growth factor project, primary screen (AID 1086); conditions: higher = more signal;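 also: score merges 667 nm fluorescence with signal-to-noise of each printed compound spot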
[10] = binders of probe aHhip on microarray, primary screen, stem cell growth factor project, biochemical, small-molecule microarray, fluorescence 635/667 (AID 1087); conditions: higher = more signal;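 also: score merges spot fluorescence at 667nm with spot signal to noise ratio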

SMILES	composite z-score [1]	composite z-score [2]	composite z-score [3]	composite z-score [4]	composite z-score [5]	composite z-score [6]	composite z-score [7]	z-score [8]	composite z-score [9]	composite z-score [10]
CC(C)[Si](C#Cc1ccccc1)(O[C@H](c1ccccc1)c1cn(Cc2ccccc2)nn1)C(C)C	-0.527	0.884	-0.123	0.76	0.534	0.8	1.28	0.92 (inactive)	0.0643	0.107
CCCCC(=C=CC[C@H](O)c1ccccc1OCCO)CCO	-0.121	-0.46	-0.0579	0.656	-0.543	1.4	0.787	0.125 (inactive)	-0.299	0.0749
COC(=O)[C@]1(Cc2ccccc2N=[N+]=[N-])N=C(c2ccc(OCCCO)cc2)O[C@@H]1c1ccccc1CN=[N+]=[N-]	0.736	1.08	0.052	0.728	0.632	1.06	1.16	-2.25 (inactive)	0.484	0.176
C[C@]12C(=O)N(CCO)[C@@H]3C(=O)N(c4ccc(Cl)cc4)CC=CC31O[C@@H]1/C=C\CCCOC(=O)C12 (stereo not given in full)	0.721	-0.581	-0.0985	-0.986	-0.759	1.12	0.0495	0.868 (inactive)	-0.599	-0.132
CN1C(=O)C2CC=C(C3=CCO[C@@H]3[C@H]3CCCN3S(=O)(=O)c3ccccc3[N+](=O)[O-])CC2C1=O (stereo not given in full)	0.895	-0.216	-0.166	0.114	-0.456	0.789	-0.132	-0.869 (inactive)	0.0699	0.0373
O=C(NCCN1CCOCC1)[C@@H]1c2ccccc2C(=O)N(CC23CC4CC(CC(C4)C2)C3)[C@H]1c1ccc(CO)cc1	-0.203	0.336	0.0458	0.734	1.64	1.78	1.39	-2.37 (inactive)	0.742	0.0373
COc1cc(Cc2cc3c(c(-c4ccccc4)n2)[Si](C(C)C)(C(C)C)OC3)cc(OC)c1OC	0.13	0.0203	-0.141	0.305	-0.374	-0.289	-0.683	-0.277 (inactive)	0.0647	0.0274
C[C@]1(C(=O)NC2CC2)c2ccccc2C(=O)N(Cc2cc(F)cc(C(F)(F)F)c2)[C@H]1c1ccc(CO)cc1	-0.364	-0.035	-0.116	-0.636	-1.13	1.72	1.37	-1.05 (inactive)	-0.527	-0.256
COc1ccc([Si](C)(C)[C@H]2[C@H](CC(=O)N3CCC[C@H]3CO)O[C@@]3(C(=O)N(C)c4ccccc43)[C@@H]2C)cc1	0.735	0.384	-0.0375	-0.0959	-0.711	0.63	1.4	-0.0568 (inactive)	0.324	0.394
C=CC[C@@]1(C(=O)NCCCOC)N=C(c2ccc(OCCCO)cc2)O[C@@H]1c1ccccc1CN=[N+]=[N-]	0.227	-0.448	0.106	0.744	1.43	1.79	1.03	-1.97 (inactive)	1.25	-0.105
Cc1ccc(N2C(=O)c3ccccc3[C@@H](C(=O)NCCN3CCOCC3)[C@@H]2c2ccc(CO)cc2)nc1	1.02	-1.48	-0.116	-0.319	-1.34	0.209	-0.297	0.169 (inactive)	-0.58	-0.249
COc1ccc(NN2C(C(O)c3ccccc3)C=CC3C(=O)N(C4CCCCC4)C(=O)C32)cc1 (stereo not given)	0.0373	0.166	0.0402	0.851	1.59	1.39	1.3	1.78 (inactive)	1.5	0.224
CN1C(=O)C2C=CC(C(O)c3ccc([N+](=O)[O-])cc3)N(Nc3ccccc3)C2C1=O (stereo not given)	-0.001	0.135	0.235	0.889	1.62	1.75	1.16	-0.439 (inactive)	0.955	-0.156
C[C@]1(C(=O)NCC(F)(F)F)c2ccccc2C(=O)N(Cc2cc(C(F)(F)F)cc(C(F)(F)F)c2)[C@H]1c1ccc(CO)cc1	0.227	-0.616	-0.0578	0.0766	-0.317	0.275	1.11	0.549 (inactive)	0.0351	-0.0994
COc1ccc(NN2C(C(O)c3ccc(F)cc3)C=CC3C(=O)N(C4CCCCC4)C(=O)C32)cc1 (stereo not given)	0.443	0.0876	0.133	0.686	1.59	1.52	1.22	1.78 (inactive)	0.688	-0.0618
Cc1ccc(S[C@]2(C(=O)NC(C)C)CC(=O)N(Cc3ccccc3)[C@@H]2c2ccc(CO)cc2I)cc1	1.28	-0.37	-0.0303	0.176	-0.705	0.291	0.478	-0.259 (inactive)	-0.26	-0.226
COc1cccc(C)c1NC(=O)O[C@H]1[C@H](OC(=O)Nc2ccc3c(c2)OCO3)[C@H](OC(=O)Nc2ccc3c(c2)OCO3)[C@@H](OC)O[C@@H]1CO	0.394	0.439	0.06	0.867	1.25	1.13	1.35	3.61 (inactive)	1.05	0.12
O=C1O[C@H](c2ccccc2)[C@H](c2ccccc2)N2[C@H]1[C@@H](C(=O)O)[C@]1(C(=O)Nc3ccccc31)[C@H]2c1ccc(OCCO)cc1	-0.442	-0.0349	-0.0112	0.334	0.239	1.57	1.04	0.248 (inactive)	0.215	0.176
[N-]=[N+]=NCc1ccccc1[C@H]1OC(c2ccc(OCCCO)cc2)=N[C@@]1(Cc1ccccc1N=[N+]=[N-])C(=O)N1CCOCC1	0.439	-0.154	0.156	0.383	1.55	1.96	1.21	-1.31 (inactive)	1.07	-0.0994
COC(=O)C1(CC(C)C)C=C2C(=C(C)C(=O)C2C)CN1 (stereo not given)	1.72	0.126	0.317	-0.302	0.28	-0.304	0.641	2.36 (inactive)	1.58	1.43
COc1ccc(CCNC(=O)[C@@]2(c3ccc([N+](=O)[O-])cc3)CC(=O)N(C3CCCCC3)[C@@H]2c2ccc(CO)cc2I)cc1	0.897	0.0603	0.0903	0.33	0.964	0.486	0.827	-1.64 (inactive)	-0.121	0.386
